# Measured values: PubChem BioAssay (EPA / NIEHS)
# Where “and” joins values, the source holds several entries; their conditions need not be identical. Identical values can stand only once. Some structures have more than one record in an assay (separate samples or runs), and their calls can disagree. Calls of active or inactive are those of the source. How the source made its calls: active means hit-call score of the fitted dose curve at least 0.9, where 1 is the maximum; inactive means score below 0.9.
# Read-out: E-selectin (Homo sapiens) (UniProt P16581)
# Assay: BSK_LPS_Eselectin: BioMAP Diversity Plus: LPS Assay for Eselectin Biomarker Activity (AID 2283077)
# Details: primary human HUVEC with PBMC; actives raise or lower the signal
# Method: BSK_LPS is a cell-based, multiplexed-readout assay that uses umbilical vein endothelium and peripheral blood mononuclear cells, a human vascular primary cell co-culture, with measurements taken at 24 hours after chemical dosing in a 96-well plate.BSK_LPS_Eselectin is an assay component measured in the BSK_LPS assay. It measures E-selectin antibody related to regulation of gene expression using ELISA technology.Data from the assay component BSK_LPS_Eselectin was analyzed into 1 assay endpoint. This assay endpoint, BSK_LPS_Eselectin, was analyzed with bidirectional fitting relative to DMSO as the negative control and baseline of activity. Using a type of binding reporter, gain or loss-of-signal activity can be used to understand changes in the signaling as they relate to the gene SELE. Furthermore, this assay endpoint can be referred to as a primary readout, because this assay has produced multiple assay endpoints where this one serves a signaling function. To generalize the intended target to other relatable targets, this assay endpoint is annotated to the cell adhesion molecules intended target family, where the subfamily is selectins.
# The levels of cell surface (or secreted, indicated by the prefix "s") biomarker endpoints were measured by ELISA. Overt cytotoxicity to cells in confluent adherent cultures (all systems other than the BT system) was assessed by measuring total protein levels using sulforhodamine B (SRB) staining in parallel cultures at the time of biomarker measurements, indicated as SRB endpoints. For proliferation assays for adherent cell types, individual cell types are cultured at sub-confluence and relative cell numbers quantified by SRB staining at time points optimized for each system (48 h: 3C and CASM3C systems; 72 h: BT and HDF3CGF systems; 96 h: SAg system). SRB was performed by staining cells with 0.1% SRB after fixation with 10% TCA and reading wells at 560 nm.Viability and proliferation of PBMC (T cells) was quantified by Alamar Blue reduction for the SAg and BT systems. For PBMC viability (referred to as PBMC Cytotoxicity within the assay endpoint names), cells were plated (75,000/well in a 96-well plate) and then chemical samples added for 1 h before addition of activators, SEB and TSST-1 (20 ng/mL final concentration each). Cells were incubated for 90 h. Then, Alamar Blue (20 uL/well) (Invitrogen, Cat DAL1100) was added for 6 h, and the plates were read with a fluorescence microplate reader at 546/580 nm (excitation/emission). For PBMC proliferation, cells were plated and activated as above but incubated for only 16 h prior to addition of Alamar Blue. Plates were read after 6 h.
# E-selectin (Homo sapiens), sequence (P16581 whole entry, looked up): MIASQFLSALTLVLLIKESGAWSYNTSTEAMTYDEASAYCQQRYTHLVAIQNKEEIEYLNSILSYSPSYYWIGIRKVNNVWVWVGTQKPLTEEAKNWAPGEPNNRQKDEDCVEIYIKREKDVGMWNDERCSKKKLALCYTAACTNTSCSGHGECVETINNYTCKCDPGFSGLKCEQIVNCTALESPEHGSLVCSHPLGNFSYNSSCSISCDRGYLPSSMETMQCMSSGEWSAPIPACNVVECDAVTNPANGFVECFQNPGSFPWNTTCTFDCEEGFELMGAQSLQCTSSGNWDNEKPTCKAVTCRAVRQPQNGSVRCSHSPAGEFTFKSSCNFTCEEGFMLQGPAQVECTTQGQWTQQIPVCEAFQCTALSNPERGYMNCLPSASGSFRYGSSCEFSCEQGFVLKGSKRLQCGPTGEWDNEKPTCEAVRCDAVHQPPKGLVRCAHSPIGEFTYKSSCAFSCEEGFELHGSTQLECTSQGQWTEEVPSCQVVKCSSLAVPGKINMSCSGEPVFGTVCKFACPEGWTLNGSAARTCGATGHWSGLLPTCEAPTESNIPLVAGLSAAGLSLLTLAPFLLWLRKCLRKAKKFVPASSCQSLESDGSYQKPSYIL
Structure (SMILES),outcome,AC50
O=c1c2ccccc2c(=O)c2c1cc(Cl)c1[nH]c3c([nH]c12)c(Cl)cc1c(=O)c2ccccc2c(=O)c13,inactive,–
O=C1C=CC(=O)C=C1,–,26.4 µM (active) and 30.4 µM (active)
Clc1ccc(-c2ccccc2)cc1,inactive,–
N#CCCCCC#N,inactive,–
O=P1(NCCCl)OCCCN1CCCl (stereo not drawn),inactive,–
Oc1cc(Cl)ccc1Cl,inactive,–
O=S(=O)(c1ccccc1)c1ccccc1,inactive,–
O=[N+]([O-])C=Cc1ccccc1,–,15.3 µM (active)
CCCCCCCCCCCC#N,–,31.5 µM (active)
O=[N+]([O-])O,inactive,–
CCC(C)c1cc([N+](=O)[O-])cc([N+](=O)[O-])c1OC(=O)C=C(C)C (stereo not drawn),–,13.3 µM (active)
CNC(=O)Oc1cc(C)c(SC)c(C)c1,inactive,–
O=[N+]([O-])c1ccc(Cl)cc1,inactive,–
CC(C)COP(=O)(OCC(C)C)OCC(C)C,inactive,–
O=c1[nH]c(Cl)c(Cl)cc1Cl,inactive,–
Nc1ccc(-c2ccc(N)c(N)c2)cc1N,inactive,–
COC(C)(C)CCC[C@H](C)C/C=C/C(C)=C/C(=O)OC(C)C,–,35.3 µM (active)
O=C(CCl)c1ccccc1,–,6.13 µM (active)
c1ccc(Nc2ccc3ccccc3c2)cc1,inactive,–

Structure (SMILES),outcome,AC50
Oc1ccc(C2(c3ccc(O)cc3)c3ccccc3-c3ccccc32)cc1,–,31.6 µM (active) and 33.9 µM (active)
C=CCN(CC=C)C(=O)C(Cl)Cl,inactive,–
CC1(C)[C@H](C(=O)O[C@H](C#N)c2cccc(Oc3ccccc3)c2)[C@@H]1C=C(Br)Br,inactive,–
CCCC[N+](CCCC)(CCCC)CCCC,inactive,–
COCC(=O)N(c1c(C)cccc1C)N1CCOC1=O,inactive,–
CC(C)(C)C(O)C(Oc1ccc(-c2ccccc2)cc1)n1cncn1 (stereo not drawn),inactive,–
CCc1cc(C)cc(CC)c1-c1c(OC(=O)C(C)(C)C)n2n(c1=O)CCOCC2,inactive,–
CC(=O)/C=C/c1ccccc1,–,31.1 µM (active)
CC(C)(C)C(=O)CCl,inactive,–
CC(C)CCCCCCCOC(=O)c1ccccc1C(=O)OCCCCCCCC(C)C,inactive,–
CCCOC(=O)c1ccccc1C(=O)OCCC,inactive,–
[Cd+2].[Cl-].[Cl-],–,32.8 µM (active) and 35.4 µM (active)
O=C(O)CCCc1ccc(N(CCCl)CCCl)cc1,inactive,20 µM (active)
O=C1C(Cl)=C(Cl)C(=O)C(Cl)=C1Cl,–,30.2 µM (active)
C=CC(=O)OCC(CC)CCCC (stereo not drawn),inactive,–
Cc1ccc(OP(=O)(Oc2ccc(C)cc2)Oc2ccc(C)cc2)cc1 (tested in a mixture with another compound),inactive,–
CC(C)CCCCCCCOP(=O)(Oc1ccccc1)Oc1ccccc1,–,23 µM (active)
COc1ccc(CO)cc1,inactive,–
